Assay results as given in PubChem BioAssay AID504895 (National Center for Advancing Translational Sciences (NCATS), 2011).
Results filed as inconclusive are left out. Active and inactive are the calls of the source. The call rests on the fitted dose curve; in most records, active means well fitted curve in the direction sought with a large enough effect; inconclusive means small, poorly fitted or top-dose-only effect, or another doubt; inactive means no such curve, though single readings can be large or run the other way.

Each molecule was assayed against Protein phosphatase EYA2 (Homo sapiens) (UniProt O00167) (assay: Inhibitors of Eya2ED: Hit Confirmation in Primary Screen). Details: Recombinant Eya2ED, OMFP fluorescence phosphatase assay; series mostly up to 76.9 µM; activity change, negative = inhibition: at the top concentration.
Protein phosphatase EYA2 (Homo sapiens), sequence (O00167 whole entry, looked up): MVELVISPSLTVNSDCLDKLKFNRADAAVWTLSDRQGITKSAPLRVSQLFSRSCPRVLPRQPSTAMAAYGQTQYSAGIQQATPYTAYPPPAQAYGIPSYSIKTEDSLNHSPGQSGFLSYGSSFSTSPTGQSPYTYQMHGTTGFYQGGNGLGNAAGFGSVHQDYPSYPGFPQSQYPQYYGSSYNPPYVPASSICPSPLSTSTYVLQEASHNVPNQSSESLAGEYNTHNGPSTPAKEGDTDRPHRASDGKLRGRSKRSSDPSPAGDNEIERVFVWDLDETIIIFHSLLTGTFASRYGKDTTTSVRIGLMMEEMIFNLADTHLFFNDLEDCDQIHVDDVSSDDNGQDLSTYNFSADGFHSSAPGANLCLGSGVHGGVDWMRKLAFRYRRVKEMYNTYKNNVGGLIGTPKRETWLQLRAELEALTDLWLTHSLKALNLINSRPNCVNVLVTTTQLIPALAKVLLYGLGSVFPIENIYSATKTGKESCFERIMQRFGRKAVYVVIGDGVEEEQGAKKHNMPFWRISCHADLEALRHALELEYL
Method in brief: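 Hits were retested as 12-point titrations. Compound sat 10 min at ambient with Eya2 (0.2 uM in dispense) in HEPES pH 7.5 buffer with NaCl, MgCl2, BSA and DTT, then OMFP substrate (50 uM in dispense) was added. Dephosphorylation was read by fluorescence at 485/525 nm after a further 10 min.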

Row | SMILES | activity change, negative = inhibition
1 | CC1(c2ccccc2Cl)NC(=O)N(CC(=O)N2CCc3ccccc3C2)C1=O (stereo unspecified) | -2.47% (inactive)
2 | COc1ccc(CC(=O)Nc2cccnc2)cc1 | -22.4% (inactive)
3 | Cc1cc(/C=C2\SC(=S)NC2=O)cc(C)c1O | 0.396% (inactive)
4 | CN1CC[n+]2cnc3ccccc3c21 | -18.8% (inactive)
5 | O=C(C[C@H]1C/C=C/CC[C@H](Cc2ccc(F)cc2)C(=O)O[C@H](c2ccccc2)CNC1=O)NCCO | -32.4% (inactive)
6 | CCC(C)N(C(=O)c1csnn1)C(C(=O)NC1CCCC1)c1ccccc1F (stereo unspecified) | -5.36% (inactive)
7 | COC(=O)C1OC(OC2CC[C@]3(C)C(CC[C@@]4(C)[C@@H]3CC=C3[C@@H]5CC(C)(C)CC[C@]5(C(=O)OC5OC(CO)C(O)C(O)C5O)CC[C@]34C)C2(C)C)C(O)C(O)C1O[C@H]1OCC(O)C(O)C1O (stereo partly specified) | -25.9% (inactive)
8 | Cc1ccc(OCC(=O)N2c3ccccc3NC(=O)C2(C)C)c([N+](=O)[O-])n1 | -20.5% (inactive)
9 | CC1CN(S(=O)(=O)c2ccc(C(=O)Nc3nnc(-c4ccco4)o3)cc2)CC(C)O1 (stereo unspecified) | 12.1% (inactive)
10 | COc1cc(C(=O)Nc2ccc(NC(=O)c3ccccc3Cl)nc2)cc(OC)c1OC | 24.2% (inactive)
11 | O=C(c1ccccc1Cl)N1CCN(C(=O)C2CCCO2)CC1 (stereo unspecified) | -18.2% (inactive)
12 | NC(=O)Nc1ccc(C(=O)OCC(=O)NC2CCCCC2)cc1 | 6.46% (inactive)
13 | O=C(CCc1nc2ccccc2s1)NCc1ccccc1F | 7.84% (inactive)
14 | CSCC[C@H](NC(=O)[C@@H]1Cc2ccccc2CN1)C(=O)Nc1ccc2c(c1)OCCO2 | 0.798% (inactive)
15 | Cc1ccc(N(CC(=O)N2CCOCC2)S(C)(=O)=O)cc1Cl | -1.2% (inactive)
16 | Oc1oc(C=Nc2ccc(F)cc2F)c2ccccc12 | -7.45% (inactive)

Row | SMILES | activity change, negative = inhibition
17 | S=C1NC[C@H](CC2CCCCC2)N1CC1CCCCC1 | -25.8% (inactive)
18 | COc1ccc2c(c1)[C@H]1[C@H](CO2)[C@H](c2ccccc2)[C@]2(C)C(=O)Nc3ccc(F)cc3C(=O)N12 | -16.7% (inactive)
19 | N=C(N)SCc1ncccc1O | 6.85% (inactive)
20 | O=C(NC(=S)Nc1ccccc1N1CCCCC1)c1ccc(F)cc1Cl | -8.89% (inactive)
21 | CC(C)(C)C(=O)Nc1nc(=S)ss1 | -11.3% (inactive)
22 | COc1ccc(C(=O)NCCSCc2ccccc2C)cc1 | -14.1% (inactive)
23 | N#Cc1ccccc1NC(=O)CSC1=Nc2ccccc2C2CC=NN12 (stereo unspecified) | -26.1% (inactive)
24 | O=C(COC(=O)c1cc(Cl)ccc1Cl)NC1CCCC1 | -18% (inactive)
25 | CCCc1nnc(SCc2ccc(C(=O)OC)o2)n1N | 7.95% (inactive)
26 | COc1ccc(NC(=O)CSc2nc3[nH]c(=O)[nH]c(=O)c3s2)cc1OC | 16% (inactive)
27 | Cc1nn(C)c(C)c1NC(=O)Nc1ccc(Cl)c(Cl)c1 | -26.5% (inactive)
28 | O=C(NN=C1CCCC1)c1[nH]c2ccc(Br)cc2c1-c1ccccc1 | -22.3% (inactive)
29 | COc1ccc(CCNC(=O)CCSc2nc(-c3ccco3)cc(C(F)(F)F)n2)cc1OC | -7.04% (inactive)
30 | COc1ccccc1OCCCCOc1ccccc1F | -3.36% (inactive)
31 | O=C(CCCN=C1NS(=O)(=O)c2ccccc21)OCc1ccc(F)cc1 | -0.078% (inactive)
